An excerpt weighted towards active compounds, which were near 1.1% of everything screened.
TrxR1 substrate: qHTS Assay for Substrates of Mammalian Selenoprotein Thioredoxin Reductase 1 (TrxR1): qHTS. Thioredoxin reductase 1, cytoplasmic (Rattus norvegicus), O89049. purified TrxR1 substrate turnover, NADPH consumption readout. Potency, µM (series often up to 114 µM), without a hit: top-dose activity change, negative = substrate turnover. 390,000 tested, 0.01% active. AID 588456, 2011; also: potency is read from the fitted curve at half-maximal effect; % is scaled to controls: 0 for no effect and ±100 for the full control effect; nearly all actives have a fitted effect of over 50% in size
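Rat TrxR1, dispensed at 90 nM, was prereduced with 400 uM NADPH (final) for 5 min at ~22 deg C, then incubated with compound 15 min before 400 uM selenite. A first-read NADPH fluorescence drop versus no-compound background flagged substrates.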
GALK inh: qHTS Assay for Inhibitors of Human Galactokinase (GALK). Purified GALK, Kinase-Glo residual ATP luminescence. Potency, µM (top dose mostly 57.5 µM), for inactives: top-dose activity change, negative = inhibition, most hits filed as inhibitors. 270,000 tested, 0.007% active. AID 1868, 2009; also: potency is read from the fitted curve at half-maximal effect; % is scaled to controls: 0 for no effect and ±100 for the full control effect
Target sequence (P51570 whole entry, looked up): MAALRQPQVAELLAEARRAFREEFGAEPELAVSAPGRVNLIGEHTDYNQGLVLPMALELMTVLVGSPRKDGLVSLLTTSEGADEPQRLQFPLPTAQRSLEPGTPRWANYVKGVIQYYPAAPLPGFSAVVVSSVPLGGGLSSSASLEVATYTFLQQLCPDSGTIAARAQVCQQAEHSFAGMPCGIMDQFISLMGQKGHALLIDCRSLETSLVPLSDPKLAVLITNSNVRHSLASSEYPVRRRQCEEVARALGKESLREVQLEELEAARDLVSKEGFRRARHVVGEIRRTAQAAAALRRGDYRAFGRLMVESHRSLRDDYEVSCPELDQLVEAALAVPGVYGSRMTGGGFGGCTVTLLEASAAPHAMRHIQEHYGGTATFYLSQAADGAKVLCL
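Compounds were pin-transferred into ATP buffer (35 uM final), then GALK plus galactose (5 nM, 100 uM final) was added. After 1 h at room temperature, Kinase-Glo Plus was added and luminescence read after 10 min.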
PINK1 modulator: A Quantitative High throughput Screen to Identify Chemical Modulators of PINK1 Expression. Potency, µM (top dose mostly 76.6 µM), for inactives: at the highest dose activation (PINK1 increase), actives largely listed as activators. PINK1 immunofluorescence, high-content cytometry, 24 h. 410,000 tested, 0.2% active; active = well fitted activation curve with a large enough effect; inconclusive = small, poorly fitted or top-dose-only effect; cell line not stated here; also: potency is read from the fitted curve at half-maximal effect; % of control where 0% means no effect; nearly all actives have a fitted effect of over 65% in size
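PINK1 protein level read as immunofluorescence by microplate cytometer in a fixed, stained stable cell line after 24 h exposure to five compound concentrations, with CCCP as control.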
miR-21 reporter: qHTS Assay for Modulators of miRNAs and/orActivators of miR-21 | HeLa miR-21 FLuc reporter, luciferase, 48 h | Potency, µM (titrated, usually from 38.3 µM), without a hit: top-dose activity change, positive = activation, usual class: activators | 340,000 tested, under 10 active | AID 2288, 2010;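 also: % of control where 0% means no effect; miR-21 action dims this reporter so a rising signal means less miR-21 action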
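HeLa cells stably expressing CMV-driven firefly luciferase with a downstream miR-21 binding sequence, endogenously expressing miR-21, were treated with titrations (up to about 40uM final) for 48 hours at 37 degree Celsius. Luciferase luminescence was read after lysis.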
TrxR1 inh: qHTS Assay for Inhibitors of Mammalian Selenoprotein Thioredoxin Reductase 1 (TrxR1): qHTS. recombinant rTrxR1, NADPH fluorescence consumption, selenite substrate. Potency, µM (highest dose often 114 µM), inactives show top-dose activity change, negative = inhibition, usual class: inhibitors. 390,000 tested, 1% active. AID 588453, 2011; also: potency is read from the fitted curve at half-maximal effect; % is scaled to controls: 0 for no effect and ±100 for the full control effect; nearly all actives have a fitted effect of over 65% in size
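Rat TrxR1 (90 nM in the dispensed reagent) was pre-reduced with 400 uM NADPH for 5 min at room temperature, then incubated with compound for 15 min. After 400 uM selenite was added, NADPH fluorescence (Ex 340/Em 450 nm) was followed for 8 min.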
* marks the source's active call; other numbers are inactive results; ? = inconclusive; nt = not tested or not shown; ! = not active in a repeat; [ ] = dose if it differs, or a comment. Unless noted, calls follow the shape of the dose curve; as a rule, active = well fitted curve in the direction sought with a large enough effect; inconclusive = small, poorly fitted or top-dose-only effect, or another doubt; inactive = no such curve, though single readings can be large; an effect the other way counts as inactive or inconclusive.

SMILES	TrxR1 substrate	GALK inh	PINK1 modulator	miR-21 reporter	TrxR1 inh
COc1cc(O)ccc1C1CC(=O)Nc2c1c(=O)nc(SCc1ccccc1C)n2C (stereo not drawn)	-8%	nt	-1%	-10%	-6%
CC(Nc1ccc(F)cc1)=[N+](C)CCNS(=O)(=O)c1ccc(Cl)cc1	-5%	1%	-1%	-2%	79µM*
CCC1CN(C(=O)N2CCC(C(=O)NCCc3ccc(C)cc3)CC2)c2ccccc2O1 (stereo not drawn)	6%	nt	-1%	-21%	31%
O=C(CCl)Nc1ccc(N=Nc2ccccc2)cc1	-2%	0%	-1%	16%	-20%
Cc1csc(/C(=N/OC(=O)c2ccco2)C(N)=O)n1	5%	2%	3%	-1%	11µM*
CCOc1ccccc1NC(=O)C(Cc1ccccc1)NS(=O)(=O)c1ccc2c(c1)oc(=O)n2C (stereo not drawn)	1%	nt	2%	0%	14%
COc1ccc(Cn2c(CO)cnc2SCC(=O)NCc2ccco2)cc1	3%[57.1 µM]	nt	-5%	-1%	9%[57.1 µM]
Cc1ccc(NC(=O)c2ccccc2NS(=O)(=O)c2ccc(F)cc2)cc1S(=O)(=O)N1CCCCC1	17%	0%	11µM*	?	17%
Cc1onc(C(=O)Nc2sc3c(c2C#N)CCCC3)c1[N+](=O)[O-]	-3%	-10%	0%	-19%	16µM*
Cn1c(=O)c2c(nc(OC/C=C/c3ccccc3)n2C)n(C)c1=O	8%	nt	nt	nt	45µM*
COC(=O)Cc1c(C)c2cc3c(c(C)c2oc1=O)OCN(CCc1ccc(OC)cc1)C3	351%	nt	2%	-10%	79µM*
CCCCOC(=O)c1c(N)n(-c2ccc(OC)cc2OC)c2nc3ccccc3nc12	13%	nt	-5%	-8%	17%
Oc1c(I)cc(Cl)c2cccnc12	3%	nt	5%	-1%	7.9µM*
O=C1c2oc3ccccc3c(=O)c2C(c2cccs2)N1CCCN1CCOCC1 (stereo not drawn)	-8%	0%	1%	-6%	40µM*
Cc1ccc(NC(=O)CN(C)C(=O)Cc2ccc(Cl)c(Cl)c2)cc1	-5%	-2%	14%	-19%	11%
O=C(NCC1Cc2cccc(-c3cccnc3)c2O1)c1ccc2cc[nH]c2c1 (stereo not drawn)	nt	nt	0%	nt	nt
COc1ccc(S(=O)(=O)Nc2cc(Sc3ncn[nH]3)c(O)c3ccccc23)cc1	50µM*	-1%	2%	?	?
COc1ccc(CCNC(=O)CCc2c(C)nc3c(c(C)nn3-c3ccc(C)cc3)c2C)c(OC)c1	27%	nt	1%	0%	3%
Cn1nnnc1Sc1ncnc2scc(Br)c12	5%	nt	6%	nt	5.6µM*
O=C(CCl)Nc1ccc(-c2ccccc2)cc1	0%	2%	-3%	?	11µM*
COc1ccc(CNc2ccnc(-c3ccccc3C(F)(F)F)n2)c(OC)c1	nt	nt	3%	nt	nt
N=c1c(S(=O)(=O)c2ccc(Cl)cc2)cc2c(=O)n3ccccc3nc2n1Cc1cccnc1	7%	8%	40µM*	-7%	11%
Cc1ccc(/C=C/C(=O)OCC(=O)N(CC(C)C)c2c(N)n(Cc3ccccc3)c(=O)[nH]c2=O)o1	2%	nt	4%	nt	-2%
N#C/C(=N/Nc1ccc(OC(F)(F)F)cc1)C(N)=S	-11%	4%	14µM*	13%	-13%
CCc1cc(=O)oc2cc(OC(=O)CN3C(=O)NC4(CCCC4)C3=O)ccc12	114%[57.1 µM]	-6%	0%	-5%	?
SMILES	TrxR1 substrate	GALK inh	PINK1 modulator	miR-21 reporter	TrxR1 inh
C=CCOC(=O)/C(=C/c1ccco1)NC(=O)/C=C/c1ccccc1	-5%	4%	1%	-3%	18µM*
CCCC(O)(CCN1CCOCC1)c1ccc(Br)cc1 (stereo not drawn)	-6%	0%	nt	-4%	35µM*
O=C1C=C(Nc2ccc(Cl)cc2)C(=O)N1c1ccc(Cl)cc1	2%	-1%	35µM*	-4%	7%
N#C/C(=C/c1ccc(N2CCOCC2)o1)C(=O)NC1CCCCC1	-28%	5%	3%	-46%	?
O=C(c1ccc(-c2ccc(Cl)cc2)o1)N1CCN(S(=O)(=O)c2cccs2)CC1	14%	nt	1%	nt	24%
CCOC(=O)C1CCC(CN(Cc2c(Cl)cccc2Cl)S(=O)(=O)c2ccc(F)c(C)c2)CC1 (stereo not drawn)	2%[57.1 µM]	nt	0%	8%	16%[57.1 µM]
CC(O)(COc1ccccc1)c1ccc2c(c1)CN(Cc1cccn1-c1ccccn1)CCO2 (stereo not drawn)	nt	nt	0%	nt	nt
Cc1ccc(OCCNC(=O)/C=C/c2ccccc2)cc1C	-6%	0%	-2%	-6%	-3%
NC(=O)/C(=C/c1ccco1)NC(=O)c1ccc(Br)o1	-4%	nt	-1%	nt	11µM*
CCN(CC)c1ccc(S(=O)(=O)N2CCOCC2)cc1NC(=O)COC(=O)/C=C/c1ccc(C)o1	-10%	nt	4%	nt	71µM*
CSc1nc(O)c(C(c2ccc(O)cc2)c2c(O)nc(SC)[nH]c2=O)c(=O)[nH]1	2%	5%	0%	2%	8.9µM*
O=S1(=O)c2c(F)cccc2OC(COCc2ccccc2)CN1C1CCCC1 (stereo not drawn)	2%	nt	2%	nt	24%
Cc1noc(C)c1C(=O)N1CCC2(CCCN(Cc3nccs3)C2)CC1	nt	nt	0%	nt	nt
CCOCCCNC(=O)NC(C)c1c(-n2cccc2)sc2c1CCN(CC)C2 (stereo not drawn)	-6%	nt	0%	-4%	-34%
Cc1ccc(C2C3CN(C(C)C)CC=C3C(C#N)=C(N)C2(C#N)C#N)cc1 (stereo not drawn)	81%	0%	25µM*	-8%	?
COc1cc(C(=O)O/N=C2\C=CC(=O)C(C)=C2)cc(OC)c1OC	-3%	-2%	-1%	9%	2.8µM*
COc1ccccc1CNC(=O)CSCc1nc(-c2ccc(OC)c(OC)c2)oc1C	22%	nt	-1%	4%	-15%
CCOc1ccc(N2C(=O)CC(NCC#N)C2=O)cc1 (stereo not drawn)	3%	4%	-1%	3%	22µM*
N#C/C(=C\c1cccc(Br)c1)C(=O)N1CCCCC1	5%	-6%	-2%	13%	14µM*
Cc1csc(CN(C)C(=O)c2sc3ncnc(NCC4CCCO4)c3c2C)n1 (stereo not drawn)	nt	nt	-1%	nt	nt
Cc1ccc(CNC(=O)CCCCCn2c(=O)c3sccc3n(CC(=O)N3CCCCC3C)c2=O)cc1 (stereo not drawn)	0%	nt	1%	-8%	2%
O=C1C2C(C(=O)N1/N=C/c1ccc(N3CCCCC3)o1)C1C=CC2C12CC2 (stereo not drawn)	-3%	-2%	-1%	2%	25µM*
CCC(C)Sc1cc(C(F)(F)F)c(C(=O)Nc2ccc(Cl)cc2)cn1 (stereo not drawn)	-10%	-4%	18µM*	?	-20%
CCN(CC)c1ccc(NC(=O)CSc2nnc(C)c(=O)[nH]2)cc1	3%	nt	0%	-3%	-7%
Cc1cc(C(=O)NNC(=O)/C=C/c2ccco2)c(C)o1	4%	nt	-5%	nt	2.8µM*

Screening data deposited in PubChem by National Center for Advancing Translational Sciences (NCATS).
